The panel holds about 83,000 compounds, 20% with a hit somewhere; the sample as a whole holds those more often.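 96-well plates, one dose, 48 hours. Percent growth reported; active if below 10.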 Unmarked numbers belong to inactive results. Active and inactive are the calls of the source.

The test system of this assay is NCI-H322M lung. Put plainly: NCI-60 one-dose screen, 48 h (100 = growth as untreated, 0 = no growth, -100 = all killed). The note with it: 10 µM unless noted. As for the experimental part:
Growth inhibition of the NCI-H322M human Non-Small Cell Lung tumor cell line is measured as a screen for anti-cancer activity. Cells are grown in 96 well plates and exposed to the test compound for 48 hours. Compounds are tested at a single concentration, which is 10^-5 M for most compounds. The reported endpoint is percent growth (GI% or GIPRCNT), where numbers from 0 - 100% represent growth inhibition, and numbers from -100% - 0 represent cell death. For example, a value of 40 represents 60% growth inhibition. A value of 0 means no net growth occurred over the course of the experiment. A value of -40 indicates 40% of cells at the beginning of the experiment died by the end of the experiment. A value of -100 means all cells are dead at the end of the experiment.
NCI-60 Human Tumor Cell Lines Screen was performed using the standard one-dose NCI protocol, which is described in more detail at https://dtp.cancer.gov/discovery_development/nci-60/default.htm.
Compounds with GIPRCNT values below 10 were considered active. Activity score was based on GIPRCNT using the following formula: […]
Score is 0 for GIPRCNT values of 100 or above, 50 for GIPRCNT values of 0, and 100 for GIPRCNT values of -100.
On to `COc1cc(NC(=O)SC2=NCCS2)cc(OC)c1`, for which the growth is 110%.
For the compound `COc1cc(Nc2ncccc2C(=O)NCc2cn(Cc3cccc(Oc4ccccc4)c3)nn2)cc(OC)c1`, the growth is 65.2%.
On to `COc1ccc(-c2[nH]nc(N)c2-c2cc(OC)c3c(c2)OCO3)cc1`, for which the growth was 92.9%.
For `N/C(=N\S(=O)(=O)c1ccccc1)Nc1nc2ccccc2s1` the value was 91.1%; for `O=Nc1c(-c2cccc([N+](=O)[O-])c2)nc2ncccn12`, 120%; for `C=C[C@@H]1C[C@H](O)Cc2ccccc2N1`, 125%.
For `C=C[C@@H]1C[C@@H]2Cc3ccccc3N1O2` the value was 112%.
The figure for `C/C(=N/NC(=S)Nc1ccccc1)c1nc2ccc(Cl)cc2[nH]1` is -40.4% (active).
In the case of `COc1ccc(C(=O)c2cc(OC)c(OC)c(OC)c2OC)cc1O`, the growth was 55.4%.
For `COc1ccc2c(c1)[nH]c(=O)c1c3cc(C)c(C)cc3cn21` the value was -25.1% (active).
As for `O=[N+]([O-])c1ccc(OCCCOc2ccccc2)cc1`, the growth was 101%.
Take `Clc1ccc2c(NC3CCC(NC4CCCCC4)CC3)ccnc2c1` (stereo not given): the growth is 109%.
For `CN1CCN(Cc2ccc(NC(=O)c3cncc(C#Cc4cnc(N)c5cnccc45)c3)cc2C(F)(F)F)CC1` the value was 13%.
As for `COc1ccc(/C=C2/C(=O)NC(SCC(=O)N3CCN(c4cc5c(cc4F)c(=O)c(C(=O)O)cn5C4CC4)CC3)=NC2N)cc1OC` (stereo not given), the growth was 111%.
For `S=c1[nH]nc(-c2cc3ccc2CCc2ccc(cc2)CC3)n1C1CC1`, the growth is 105%.
The figure for `Cc1ccc2[nH]c(=O)c3c(c2c1)Oc1ncn2nc(-c4ccco4)nc2c1C3c1ccc(Cl)cc1` (stereo not given) is 96.1%; for `Cc1ccc(S(=O)(=O)NCCCNc2cc(-c3cn(C(C)(C)C)nc3-c3cccc(O)c3)ccn2)cc1` it is 87.9%; for `CCN1CCN(c2nc(NNC(=O)c3ccccc3)nc(N3CCN(C(c4ccccc4)c4ccccc4)CC3)n2)CC1` it is 90.3%.
For `C/C=C/C1=CN2C(=O)c3cc(OC4OC(C)C(NC)C(C)(O)C4O)c(C)cc3N=C[C@@H]2C1` (stereo not given in full) the value was -20.1% (active); for `COc1ccc2c(c1)[nH]c(=O)c1c3cc(OC)ccc3cn21`, 33.6%; for `COc1ccc(NC(=O)c2cc(OC)c(OC)c(OC)c2)cc1O`, 68.2%.
For `CNC(=S)NNC(=O)C1CC1` the value was 121%; for `COc1ccc(C2CC(c3ccc(OC)cc3OC)=NN2c2ccc(S(N)(=O)=O)cc2)cc1` (stereo not given), 94.4%; for `Brc1cccc(-c2cc(-c3ccc4c(c3)OCCCO4)[nH]n2)c1`, 68% [25 µM].
In the case of `Cn1ncc2c(Sc3ccc(Cl)cc3)ncnc21`, the growth is 86.5%.
For `Clc1cc2c(nn1)Nc1ccccc1S2` the value was 97.8%; for `CC(C)(C)n1cc(-c2ccnc(NCCCNS(=O)(=O)c3ccc(Br)cc3)c2)c(-c2cccc(O)c2)n1`, 30.9%.
For `N#Cc1ccc(N2Cc3ccccc3OC3=C2C(=O)c2c(O)ccc(O)c2C3=O)cc1`, the growth was 66.8%.
For the compound `COc1cc(-c2nc(-c3nc4ccc(Cl)cc4[nH]3)cc3c2[nH]c2ccccc23)cc(OC)c1OC`, the growth is 82.9%.
Regarding `CCCCCCCCCCCCNC(=O)[C@H]1CSC(c2cc(Br)cs2)N1` (stereo not given in full), the growth was 54%.
For `OCCCCCCNc1ncnc2cc(Cl)ccc12`, the growth is 105%.
With `Clc1ccc(-c2nc3ccccc3s2)cc1Cl`, the growth is 110%.
Turning to `COc1cc(C2CC(c3ccc4c(c3)OCO4)=NN2C(C)=O)cc(OC)c1OC` (stereo not given), the growth was -12.9% (active).
The figure for `O=c1[nH]c(Nc2ccc(S(=O)(=O)O)cc2)nc2nc(Nc3ccc(NC(=S)Nc4ccccc4)cc3)nc(-c3ccc(O)cc3O)c12` is 125%; for `Fc1ccccc1-c1nc(-c2nc3cc(Cl)c(Cl)cc3[nH]2)c2ccccn12` it is 67.8%.
The figure for `COc1cc2c(=O)n(C3CCCCCC3)c3c4cc[nH]c4ncc3c2cc1OC` is 89.2%; for `CC12CCC3C4(C)COC(c5ccccc5Cl)OC4CCC3(C)C1CC(C1=CCOC1=O)O2` (stereo not given) it is 90.2%.
On to `Brc1ccc(-c2[nH]ncc2-c2c[nH]c3ccccc23)cc1`, for which the growth was 99.7%.
The figure for `CC(C)CC1NC(C)(C)CO1` (stereo not given) is 121%.
For the compound `O=[N+]([O-])c1cccc(-c2nc3sccn3c2-c2ccnc(NCCCNS(=O)(=O)c3ccc(Cl)cc3)n2)c1`, the growth was 78.5%.
